PubChem BioAssay AID1159580 (chemical genetic matrix, 2015)
Where “and” joins values, the source holds several entries; their conditions need not be identical. Equal entries are not always repeated. Among all 5,500 compounds or so, about 2,000 (36%) were called active. Roughly 18% stayed inconclusive and do not appear here. Rule as the data show it: active = normalized growth mostly below about 0.91 (no sharp cut-off); inconclusive = no clear call, values can overlap the other calls; inactive = mostly above about 0.92. This is one part of the list.

Assay: chemical genetic growth profiling, strain panel (AID 1159580);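 also: tested at 20 µM; growth read once vehicle control cultures reached saturation at 30 °C; 1 = growth at the plate median or of vehicle wells; lower values mean less growth of the strain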
Conditions: growth OD
[1] = S. cerevisiae deletion strains, locus YBR229C, strain ROT2, active compounds read low
[2] = S. cerevisiae deletion strains, locus YDL101C, strain DUN1, active compounds read low
[3] = S. cerevisiae deletion strains, locus YDR150W, strain NUM1, active compounds read low
[4] = S. cerevisiae deletion strains, locus YEL061C, strain CIN8, active compounds read low
[5] = S. cerevisiae deletion strains, locus YGR078C, strain PAC10, active compounds read low
[6] = S. cerevisiae deletion strains, locus YHR030C, strain SLT2, active compounds read low
[7] = S. cerevisiae deletion strains, locus YJR043C, strain POL32, active compounds read low
[8] = S. cerevisiae deletion strains, locus YJR075W, strain HOC1, active compounds read low
[9] = S. cerevisiae deletion strains, locus YLR039C, strain RIC1, active compounds read low
[10] = S. cerevisiae deletion strains, locus YLR262C, strain YPT6, active compounds read low
[11] = S. cerevisiae deletion strains, locus YMR307W, strain GAS1, active compounds read low
[12] = S. cerevisiae deletion strains, locus YNL153C, strain GIM3, active compounds read low
[13] = S. cerevisiae deletion strains, locus YPL055C, strain LGE1, active compounds read low
[14] = S. cerevisiae deletion strains, locus YPL241C, strain CIN2, active compounds read low
[15] = S. cerevisiae strains, strain wild type, active compounds read low
[16] = S. cerevisiae deletion strains, locus YAL013W, strain DEP1, active compounds read low
[17] = S. cerevisiae deletion strains, locus YDL134C, strain PPH21, active compounds read low
[18] = S. cerevisiae deletion strains, locus YHR087W, strain rtc3, active compounds read low
[19] = S. cerevisiae deletion strains, locus YJL187C, strain SWE1, active compounds read low
[20] = S. cerevisiae deletion strains, locus YLR058C, strain SHM2 (second series), active compounds read low
[21] = S. cerevisiae deletion strains, locus YLR085C, strain ARP6, active compounds read low
[22] = S. cerevisiae deletion strains, locus YML094W, strain GIM5, active compounds read low
[23] = S. cerevisiae deletion strains, locus YMR219W, strain ESC1, active compounds read low
[24] = S. cerevisiae deletion strains, locus YMR263W, strain SAP30, active compounds read low
[25] = S. cerevisiae deletion strains, locus YNL298W, strain CLA4 (second series), active compounds read low
[26] = S. cerevisiae deletion strains, locus YNL322C, strain KRE1, active compounds read low
[27] = S. cerevisiae deletion strains, locus YNR030W, strain Alg12, active compounds read low
[28] = S. cerevisiae deletion strains, locus YPR135W, strain CTF4, active compounds read low
[29] = S. cerevisiae deletion strains, locus YCL061C, strain MRC1, active compounds read low

Measured: normalized growth

O=c1ccn([C@@H]2O[C@H](COP(=O)(O)OP(=O)(O)OP(=O)(O)O)[C@@H](O)[C@H]2O)c(=O)[nH]1
inactive: S. cerevisiae deletion strains, locus YBR021W, strain FUR4, active compounds read low 1.06 | [1] 1.02 | S. cerevisiae deletion strains, locus YCL029C, strain bik1, active compounds read low 0.999 | S. cerevisiae deletion strains, locus YDL035C, strain GPR1, active compounds read low 1.02 | S. cerevisiae deletion strains, locus YDL074C, strain BRE1, active compounds read low 1.04 | [2] 1.02 | S. cerevisiae deletion strains, locus YDL185W, strain tfp1, active compounds read low 0.974 | S. cerevisiae deletion strains, locus YDL192W, strain arf1, active compounds read low 0.991 | S. cerevisiae deletion strains, locus YDR101C, strain arx1, active compounds read low 1.03 | [3] 1.02 | S. cerevisiae deletion strains, locus YDR162C, strain NBP2, active compounds read low 1.01 | S. cerevisiae deletion strains, locus YDR318W, strain mcm21, active compounds read low 1 | S. cerevisiae deletion strains, locus YDR388W, active compounds read low 0.988 | S. cerevisiae deletion strains, locus YDR502C, strain sam2, active compounds read low 0.993 | [4] 1.01 | S. cerevisiae deletion strains, locus YER110C, active compounds read low 0.954 | S. cerevisiae deletion strains, locus YER155C, strain BEM2, active compounds read low 1.02 | S. cerevisiae deletion strains, locus YER167W, strain BCK2, active compounds read low 1.02 | S. cerevisiae deletion strains, locus YGL078C, strain dbp3, active compounds read low 0.984 | S. cerevisiae deletion strains, locus YGL086W, strain mad1, active compounds read low 0.996 | S. cerevisiae deletion strains, locus YGL248W, strain PDE1, active compounds read low 1.02 | [5] 1.02 | S. cerevisiae deletion strains, locus YGR135W, strain pre9, active compounds read low 0.946 | S. cerevisiae deletion strains, locus YGR252W, strain gcn5, active compounds read low 0.975 | [6] 1.01 and 1.04 | S. cerevisiae deletion strains, locus YHR079C, strain IRE1 (second series), active compounds read low 1 | S. cerevisiae deletion strains, locus YHR079C, strain IRE1, active compounds read low 1.04 | S. cerevisiae deletion strains, locus YHR094C, strain hxt1, active compounds read low 0.996 | S. cerevisiae deletion strains, locus YHR129C, strain ARP1, active compounds read low 1.02 | S. cerevisiae deletion strains, locus YHR200W, strain rpn10, active compounds read low 1 | S. cerevisiae deletion strains, locus YIL066C, strain RNR3, active compounds read low 1.03 | S. cerevisiae deletion strains, locus YIL073C, strain SPO22, active compounds read low 0.962 | S. cerevisiae deletion strains, locus YIL125W, strain kgd1, active compounds read low 1.01 | S. cerevisiae deletion strains, locus YIR030C, strain dcg1, active compounds read low 0.996 | S. cerevisiae deletion strains, locus YJL095W, strain BCK1, active compounds read low 1.04 | S. cerevisiae deletion strains, locus YJL134W, strain LCB3, active compounds read low 1.01 | S. cerevisiae deletion strains, locus YJL168C, strain set2, active compounds read low 0.98 | S. cerevisiae deletion strains, locus YJL187C, strain SWE1 (second series), active compounds read low 1.03 | [7] 1.04 | S. cerevisiae deletion strains, locus YJR066W, strain TOR1, active compounds read low 1.01 | [8] 1 | S. cerevisiae deletion strains, locus YKL009W, strain mrt4, active compounds read low 0.979 | S. cerevisiae deletion strains, locus YKL068W, active compounds read low 1.02 | S. cerevisiae deletion strains, locus YKL085W, strain MDH1 (second series), active compounds read low 1.01 | S. cerevisiae deletion strains, locus YKL085W, strain MDH1, active compounds read low 1.01 | S. cerevisiae deletion strains, locus YKR001C, strain vps1, active compounds read low 0.99 | [9] 1.04 | S. cerevisiae deletion strains, locus YLR058C, strain SHM2, active compounds read low 1.01 | S. cerevisiae deletion strains, locus YLR102C, strain apc9, active compounds read low 1 | S. cerevisiae deletion strains, locus YLR113W, strain HOG1, active compounds read low 1.05 | [10] 1.03 | S. cerevisiae deletion strains, locus YLR268W, strain sec22, active compounds read low 0.988 | S. cerevisiae deletion strains, locus YLR330W, strain CHS5, active compounds read low 1.01 | S. cerevisiae deletion strains, locus YLR342W, strain FKS1 (second series), active compounds read low 1.03 | S. cerevisiae deletion strains, locus YLR371W, strain rom2, active compounds read low 0.998 | S. cerevisiae deletion strains, locus YLR418C, strain cdc73, active compounds read low 0.976 | S. cerevisiae deletion strains, locus YML016C, strain PPZ1, active compounds read low 1.01 | S. cerevisiae deletion strains, locus YML032C, strain rad52, active compounds read low 0.972 | S. cerevisiae deletion strains, locus YML124C, strain tub3, active compounds read low 0.995 | S. cerevisiae deletion strains, locus YMR078C, strain ctf18, active compounds read low 1 | S. cerevisiae deletion strains, locus YMR223W, strain ubp8, active compounds read low 0.977 | [11] 0.976 | S. cerevisiae deletion strains, locus YNL067W, strain RPL9B, active compounds read low 1.04 | [12] 1.04 | S. cerevisiae deletion strains, locus YNL183C, strain NPR1, active compounds read low 1.04 | S. cerevisiae deletion strains, locus YNL233W, strain BNI4, active compounds read low 1.04 | S. cerevisiae deletion strains, locus YNL250W, strain rad50, active compounds read low 0.989 | S. cerevisiae deletion strains, locus YNL271C, strain bni1, active compounds read low 0.998 | S. cerevisiae deletion strains, locus YNL298W, strain CLA4, active compounds read low 0.98 | S. cerevisiae deletion strains, locus YNL307C, strain MCK1, active compounds read low 0.994 | S. cerevisiae deletion strains, locus YNR052C, strain pop2, active compounds read low 0.995 | S. cerevisiae deletion strains, locus YOL012C, strain htz1 0.439 | S. cerevisiae deletion strains, locus YOL147C, strain pex11, active compounds read low 0.99 | S. cerevisiae deletion strains, locus YOR061W, strain CKA2, active compounds read low 1.01 | S. cerevisiae deletion strains, locus YOR069W, strain VPS5, active compounds read low 1.01 | S. cerevisiae deletion strains, locus YOR136W, strain idh2, active compounds read low 0.997 | S. cerevisiae deletion strains, locus YOR144C, strain elg1, active compounds read low 0.992 | S. cerevisiae deletion strains, locus YOR184W, strain ser1, active compounds read low 0.965 | S. cerevisiae deletion strains, locus YOR231W, strain MKK1, active compounds read low 1.07 | S. cerevisiae deletion strains, locus YOR316C, strain cot1, active compounds read low 1 | [13] 1.04 | [14] 0.998 | S. cerevisiae deletion strains, locus YPL256C, strain CLN2, active compounds read low 1.03 | S. cerevisiae deletion strains, locus YPR119W, strain clb2, active compounds read low 1 | S. cerevisiae deletion strains, locus YPR141C, strain kar3, active compounds read low 1.01 | S. cerevisiae deletion strains, locus YPR163C, strain tif3, active compounds read low 1.02 | S. cerevisiae deletion strains, locus YPR167C, strain met16, active compounds read low 1 | S. cerevisiae deletion strains, strain wtn01, active compounds read low 0.977 | [15] 1.01

Cc1onc(-c2ccccc2Cl)c1C(=O)Nc1ccc2c(c1)OCO2
inactive: [16] 0.993 | [1] 1.02 | [2] 1 | [17] 0.985 | [3] 0.935 | [4] 1.01 | [5] 1 | S. cerevisiae deletion strains, locus YGR229C, strain SMI1, active compounds read low 0.997 | [6] 1.08 | [18] 1.01 | [19] 1.01 | [7] 1.03 | [8] 1.01 | [9] 0.971 | [20] 1.02 | [21] 0.997 | [10] 0.99 | [22] 1.02 | [23] 1 | [24] 0.919 | [11] 1.01 | [12] 1 | [25] 1.04 | [26] 0.995 | [27] 1.03 | [13] 0.888 | [14] 1.01 | [28] 1.14

CSc1nc2ccc(NC(=O)c3c(-c4ccccc4)noc3C)cc2s1
active: [10] 0.787
inactive: [16] 0.971 | [1] 1.01 | [29] 0.99 | [2] 1.01 | [17] 1 | [3] 0.896 | [4] 1 | [5] 0.984 | [6] 0.897 | [18] 1 | [19] 1 | [7] 0.999 | [8] 1 | [9] 0.888 | [20] 0.996 | [21] 0.85 | [22] 0.974 | [23] 1 | [24] 0.945 | [11] 0.961 | S. cerevisiae deletion strains, locus YNL128W, strain TEP1, active compounds read low 1 | [12] 1.01 | [25] 1 | [26] 0.998 | [27] 1 | [13] 0.926 | [14] 1 | [28] 0.921 | [15] 1.01

Cc1onc(-c2ccccc2Cl)c1C(=O)Nc1ccc(S(=O)(=O)Nc2nccs2)cc1
inactive: [16] 1.01 | [1] 1.01 | [29] 0.985 | [2] 0.977 | [17] 0.976 | [3] 0.972 | [4] 1.01 | [5] 1.01 | [6] 0.982 | [18] 0.968 | [19] 1 | [7] 0.966 | [8] 1 | S. cerevisiae deletion strains, locus YKL190W, strain CNB1, active compounds read low 0.989 | [9] 0.975 | [20] 0.982 | [21] 1.05 | [10] 0.97 | [22] 1.03 | [23] 0.999 | [24] 1 | [12] 0.98 | [25] 0.949 | [26] 0.995 | [27] 0.996 | S. cerevisiae deletion strains, locus YOL006C, strain TOP1, active compounds read low 0.926 | [13] 1.05 | [14] 1.01 | [28] 0.932 | [15] 0.968
